Laboratory results published in PubChem BioAssay (NCI).
Compounds without any hit were thinned out: in the full panel of roughly 83,000, 20% have a hit.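 Single-concentration screen, 48 h exposure, 96-well plates. Endpoint: percent growth. Below 10 = active.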 Values without a mark were called inactive. The source made the active and inactive calls.

How the values were obtained:
Experiment in all cases: NCI-60 one-dose screen, 48 h (100 = growth as untreated, 0 = no growth, -100 = all killed)
Conditions in all cases: 10 µM unless noted
SR leukemia = test system: SR leukemia
OVCAR-8 ovarian = test system: OVCAR-8 ovarian
OVCAR-5 ovarian = test system: OVCAR-5 ovarian
OVCAR-4 ovarian = test system: OVCAR-4 ovarian
SK-OV-3 ovarian = test system: SK-OV-3 ovarian
HS 578T breast = test system: HS 578T breast
NCI/ADR-RES ovarian = test system: NCI/ADR-RES ovarian
T-47D breast = test system: T-47D breast
BT-549 breast = test system: BT-549 breast
MDA-MB-435 melanoma = test system: MDA-MB-435 melanoma
SW-620 colon = test system: SW-620 colon
MCF7 breast = test system: MCF7 breast
HCT-116 colon = test system: HCT-116 colon
HCC-2998 colon = test system: HCC-2998 colon
KM12 colon = test system: KM12 colon
OVCAR-3 ovarian = test system: OVCAR-3 ovarian
IGROV1 ovarian = test system: IGROV1 ovarian

| SMILES | growth (SR leukemia) | growth (OVCAR-8 ovarian) | growth (OVCAR-5 ovarian) | growth (OVCAR-4 ovarian) | growth (SK-OV-3 ovarian) | growth (HS 578T breast) | growth (NCI/ADR-RES ovarian) | growth (T-47D breast) | growth (BT-549 breast) | growth (MDA-MB-435 melanoma) | growth (SW-620 colon) | growth (MCF7 breast) | growth (HCT-116 colon) | growth (HCC-2998 colon) | growth (KM12 colon) | growth (OVCAR-3 ovarian) | growth (IGROV1 ovarian) |
| --- | --- | --- | --- | --- | --- | --- | --- | --- | --- | --- | --- | --- | --- | --- | --- | --- | --- |
| CCC(C)(c1cc(C(C)(C)C)c(O)c(C(C)(C)C)c1)c1cc(C(C)(C)C)c(O)c(C(C)(C)C)c1 | 90.4% | 102% | 94.5% | 103% | 100% | 97% | 102% | 84.2% | 104% | 105% | 102% | 92.5% | 99.2% | 110% | 100% | – | – |
| COc1ccc(-c2nc(NCCO)[nH]c(=O)c2C#N)cc1 | 94.3% | 107% | – | 107% | 97.7% | 106% | 98.1% | 82.8% | 103% | 103% | 106% | 91.9% | 102% | 103% | 95.8% | 111% | – |
| Nc1nc2ccccc2c2c(=O)c3cc(F)ccc3sc12 | 101% | 106% | 102% | 101% | – | 101% | 97.5% | 84.3% | 106% | 98.6% | 107% | 34.4% | 99.4% | 96.6% | 99% | 113% | 103% |
| O=C1CCC/C=C\C[C@H]2C=CC(=O)/C2=C/C[C@H](CCc2cccc(C(F)(F)F)c2)O1 | -4.73% (active) | 5.51% (active) | -16.9% (active) | 12.8% | -34.9% (active) | 14.3% | 1.09% (active) | -28% (active) | -29.3% (active) | -42.1% (active) | -32% (active) | -6.2% (active) | -82% (active) | -74.4% (active) | – | – | – |
| c1ccc(OCc2nnc(-c3ccc(Oc4ccccc4)cc3)o2)cc1 | 85.8% | 99.1% | 104% | 98.7% | – | 99% | 96.9% | 74.3% | 101% | 101% | 103% | 99.3% | 100% | 114% | – | 98.3% | – |
| CC(C)C(=O)Nc1ccc(-c2nc(-c3cccc(OCCN4CCOCC4)c3)c(-c3ccnc(Br)c3)[nH]2)cc1 | -3.9% (active) | 51.8% | 75.2% | 60% | – | -26% (active) | 91.7% | 39% | 56.4% | – | 50.4% | 15.9% | 44.5% | 66.2% | 33.7% | 63.3% | 68.7% |
| CCOC(=O)C1=C(N)Oc2c(sc3c(CC)cccc23)C1c1ccc(F)cc1 (configuration not stated) | 27.2% | 45.2% | 56.2% | 58.7% | – | 23.9% | 32.2% | 26.8% | 73.6% | – | 22.3% | 10.2% | 25.5% | 61.4% | 24% | -6.19% (active) | 29.3% |
| CSc1ccc2c(c1)c(CCN)c(C)n2Cc1ccc(Cl)c(Cl)c1 | -61.6% (active) | -60.8% (active) | -58.2% (active) | -93.2% (active) | – | -39.2% (active) | -87.8% (active) | -73.7% (active) | -79.6% (active) | -91.4% (active) | -63.8% (active) | – | -92.3% (active) | -88.4% (active) | -90.2% (active) | -88.4% (active) | – |
| COC1=C(C)C(=O)c2c(c(CCCl)c3n2CCC3OC(C)=O)C1=O (configuration not stated) | 1.94% (active) | 10.2% | – | 72% | – | -22.9% (active) | 8.95% (active) | 60.6% | -48.2% (active) | -58% (active) | 3.87% (active) | -39.9% (active) | -19.7% (active) | -48.1% (active) | -18.6% (active) | -23.3% (active) | – |
| COc1ccc(NC2=C(Br)C(=O)C(C)=C(C)C2=O)cc1 | 2.06% (active) | -29.7% (active) | 102% | -99.6% (active) | – | 96.9% | 80.6% | -33.9% (active) | 101% | – | 98.9% | 63.5% | 14.1% | 99.6% | 94.8% | 60.3% | 41.3% |
